According to PubChem BioAssay:
Active and inactive are the calls of the source.

Experiments:
[1] = system: Plasmodium falciparum Sir2 (PF13_0152, Sir2A); experiment: pfSir2 binders on small-molecule microarrays, primary screen, biochemical, small-molecule microarray, 635 nm fluorescence (AID 1098); conditions: small-molecule microarray binding, fluorescence 635 nm; higher = more signal;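 also: score merges spot fluorescence intensity with its signal-to-noise ratio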
[2] = small-molecule microarray binders of probe aDKK1, primary screen, biochemical, biotinylated probe, 635/667 nm fluorescence (AID 1099); conditions: higher = more signal;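 also: score merges 667nm spot fluorescence with signal to noise across triplicate slides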
[3] = small-molecule microarray binders of probe aCHRDL2, primary screen, biochemical, biotinylated probe, 635/667 nm fluorescence (AID 1100); conditions: higher = more signal
[4] = splicing luciferase reporter signal modulators, primary screen, spliceosome inhibition project, cell-based, HEK293, splice +/- reporter (AID 1101); conditions: luminescence, 24 h, higher = more signal, called active from +8 up or from −8 down;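 also: HEK293 cells carrying a splicing-competent luciferase reporter gene; test concentration not given here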
[5] = biological target: Fibroblast growth factor 10 (Homo sapiens) (UniProt O15520); experiment: FGF10 binders on small-molecule microarrays, primary screen, biochemical, small-molecule microarray, 635 nm fluorescence (AID 1102); conditions: FGF10 binding, fluorescence 635 nm, higher = more signal
[6] = system: glycogen synthase kinase-3 (GSK3A per assay name; protocol says GSK3B); experiment: GSK3 binders on small-molecule microarrays, primary screen, biochemical, small-molecule microarray, 635 nm fluorescence, GSK3A (AID 1103); conditions: small-molecule microarray binding, fluorescence 635 nm; higher = more signal; also: the record names both GSK3A and GSK3B
[7] = biological target: Epidermal growth factor receptor (Homo sapiens) (UniProt P00533); experiment: EGFR binders on small-molecule microarrays, primary screen, biochemical, small-molecule microarray, 635 nm fluorescence (AID 1104); conditions: EGFR binding, higher = more signal;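 also: score merges 667 nm emission intensity with spot signal to noise over triplicate slides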
[8] = biological target: Follistatin-related protein 3 (Homo sapiens) (UniProt O95633); experiment: FSTL3 binders on small-molecule microarrays, primary screen, biochemical, small-molecule microarray, 635 nm fluorescence (AID 1105); conditions: FSTL3 binding, higher = more signal;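 also: score merges emission near 667 nm and signal to noise per printed spot across three slides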
[9] = biological target: Dickkopf-related protein 1 (Homo sapiens) (UniProt O94907); experiment: DKK1 binders on small-molecule microarrays, primary screen, biochemical, small-molecule microarray, 635 nm fluorescence scan (AID 1106); conditions: DKK1 binding, higher = more signal;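 also: score merges emission near 667 nm with signal to noise over three replicate slides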
[10] = system: Inhibin beta A chain (activin A); experiment: INHBA (activin A) binders on microarrays, primary screen, biochemical, small-molecule microarray, 635 nm fluorescence scan (AID 1107); conditions: small-molecule microarray binding, higher = more signal;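 also: mouse activin A protein probed at 4.33 µg/mL on printed slides; score merges bound-protein fluorescence near 667 nm with spot signal-to-noise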
[11] = system: Human papillomavirus type 1a protein E7 (residues 44-93); experiment: HPV1a E7 fragment binders on microarrays, primary screen, biochemical, small-molecule microarray, residues 44-93, 635 nm fluorescence (AID 1108); conditions: small-molecule microarray binding, fluorescence 635 nm; higher = more signal;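 also: E7 fragment applied at 1 µg/mL in TBST for 1 h at 4 C; score combines spot fluorescence with its signal to noise ratio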
[12] = modulators of HCV replicon luciferase signal, primary screen, HCV replication inhibitor project, Huh7 cells, luciferase reporter (AID 1109); conditions: 48 h, higher = more signal;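 also: huh7 hepatoma cells harbouring a luciferase neomycin HCV replicon reporter; luciferase luminescence as measure of HCV replicon replication; test concentration not given here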
[13] = biological target: Left-right determination factor 2 (Homo sapiens) (UniProt O00292); experiment: LEFTY2 binders on small-molecule microarrays, primary screen, biochemical, small-molecule microarray, 635 nm fluorescence scan (AID 1110); conditions: LEFTY2 binding, higher = more signal
[14] = biological target: Calmodulin-1 (Homo sapiens) (UniProt P0DP23); experiment: CALM1 binders on microarrays, EGTA buffer, profiling panel, biochemical, small-molecule microarray, Cy5-labelled CALM1 (AID 1111); conditions: Cy5-CALM1 binding fluorescence, higher = more signal;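 also: labelled calmodulin applied in Tris saline Tween buffer holding calcium plus EGTA and DTT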
[15] = biological target: Calmodulin-1 (Homo sapiens) (UniProt P0DP23); experiment: calcium-bound CALM1 binders on microarrays, profiling panel, artefact control for SMM control-protein annotation, biochemical, small-molecule microarray, Cy5-labelled CALM1, plus calcium (AID 1112); conditions: Cy5-CALM1 binding fluorescence, higher = more signal;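 also: score merges spot fluorescence with signal to noise from triplicate slides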
[16] = small-molecule microarray binders of probe aWnt5a, primary screen, biochemical, biotinylated probe, 635/667 nm fluorescence (AID 1113); conditions: higher = more signal;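 also: score merges 667 nm fluorescence intensity with signal-to-noise per printed feature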
[17] = small-molecule microarray binders of probe aShh, primary screen, biochemical, biotinylated probe, 635/667 nm fluorescence (AID 1114); conditions: higher = more signal;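 also: probe is biotin-labelled aShh protein from a stem cell growth factor screen; measures binding of labelled protein to compounds printed on the slide; score merges feature fluorescence at 667 nm with signal-to-noise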
[18] = small-molecule microarray binders of probe aNog, primary screen, biochemical, biotinylated probe, 635/667 nm fluorescence (AID 1115); conditions: higher = more signal;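 also: probe is biotinylated aNog protein used at 0.15 µg/mL for 1 h at 4 C; z-score combines 667 nm fluorescence of each spot with its signal to noise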
[19] = biological target: Torsin-1A-interacting protein 1 (Homo sapiens) (UniProt Q5JTV8); experiment: LAP1 binders from COS7 cell lysate, primary screen, small-molecule microarray, 635/667 nm fluorescence (AID 1116); conditions: COS7-hLAP1 lysate binding, 635 nm fluorescence, higher = more signal
[20] = biological target: Alpha-bungarotoxin (Bungarus multicinctus) (UniProt P60615); experiment: alpha-bungarotoxin binders on microarray, profiling panel, artefact control for SMM control protein annotation, biochemical, small-molecule microarray, Alexa647 label, 635/667 nm fluorescence (AID 1117); conditions: alpha-BTX-A647 binding fluorescence, higher = more signal
Alpha-bungarotoxin (Bungarus multicinctus), sequence (P60615 whole entry, looked up): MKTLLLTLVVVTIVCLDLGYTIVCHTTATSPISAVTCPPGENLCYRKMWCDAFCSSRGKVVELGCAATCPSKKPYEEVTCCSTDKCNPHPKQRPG

Epidermal growth factor receptor (Homo sapiens), sequence (P00533 whole entry, looked up): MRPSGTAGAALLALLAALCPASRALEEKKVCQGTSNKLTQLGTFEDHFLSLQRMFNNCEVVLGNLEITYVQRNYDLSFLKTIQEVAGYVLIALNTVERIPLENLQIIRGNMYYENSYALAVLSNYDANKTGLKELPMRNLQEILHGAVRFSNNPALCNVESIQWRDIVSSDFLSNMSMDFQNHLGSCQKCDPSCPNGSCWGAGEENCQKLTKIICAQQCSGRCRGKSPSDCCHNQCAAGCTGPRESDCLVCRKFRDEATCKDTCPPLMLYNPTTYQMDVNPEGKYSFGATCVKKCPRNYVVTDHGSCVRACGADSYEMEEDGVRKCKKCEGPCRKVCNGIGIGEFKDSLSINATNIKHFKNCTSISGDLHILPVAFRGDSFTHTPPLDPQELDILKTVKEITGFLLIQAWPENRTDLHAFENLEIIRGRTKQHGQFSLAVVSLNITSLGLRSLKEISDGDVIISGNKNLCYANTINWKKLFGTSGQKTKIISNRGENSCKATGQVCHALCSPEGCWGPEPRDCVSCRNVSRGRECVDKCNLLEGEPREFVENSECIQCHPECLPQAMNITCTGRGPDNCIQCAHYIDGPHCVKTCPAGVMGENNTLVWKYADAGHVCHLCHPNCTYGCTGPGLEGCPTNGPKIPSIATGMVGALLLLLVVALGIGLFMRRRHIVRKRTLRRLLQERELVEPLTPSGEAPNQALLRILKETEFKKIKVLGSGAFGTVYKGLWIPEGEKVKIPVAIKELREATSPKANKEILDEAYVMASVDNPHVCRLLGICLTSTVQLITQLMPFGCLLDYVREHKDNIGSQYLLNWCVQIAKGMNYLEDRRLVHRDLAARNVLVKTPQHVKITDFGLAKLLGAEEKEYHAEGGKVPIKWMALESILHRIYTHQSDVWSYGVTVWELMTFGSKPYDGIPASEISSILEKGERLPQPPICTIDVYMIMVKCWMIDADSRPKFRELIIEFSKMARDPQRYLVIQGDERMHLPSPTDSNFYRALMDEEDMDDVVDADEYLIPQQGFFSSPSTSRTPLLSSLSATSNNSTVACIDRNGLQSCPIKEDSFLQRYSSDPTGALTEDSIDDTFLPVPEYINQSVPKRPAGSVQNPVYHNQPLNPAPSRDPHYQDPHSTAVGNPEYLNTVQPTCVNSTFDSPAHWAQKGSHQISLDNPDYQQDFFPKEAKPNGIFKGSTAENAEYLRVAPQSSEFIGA
Dickkopf-related protein 1 (Homo sapiens), sequence (O94907 whole entry, looked up): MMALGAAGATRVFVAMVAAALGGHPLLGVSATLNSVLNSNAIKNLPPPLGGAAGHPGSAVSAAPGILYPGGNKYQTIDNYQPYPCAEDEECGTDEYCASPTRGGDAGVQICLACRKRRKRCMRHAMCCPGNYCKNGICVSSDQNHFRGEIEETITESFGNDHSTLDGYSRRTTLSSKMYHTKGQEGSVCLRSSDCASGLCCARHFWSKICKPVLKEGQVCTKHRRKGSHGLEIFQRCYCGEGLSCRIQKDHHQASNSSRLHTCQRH
Torsin-1A-interacting protein 1 (Homo sapiens), sequence (Q5JTV8 whole entry, looked up): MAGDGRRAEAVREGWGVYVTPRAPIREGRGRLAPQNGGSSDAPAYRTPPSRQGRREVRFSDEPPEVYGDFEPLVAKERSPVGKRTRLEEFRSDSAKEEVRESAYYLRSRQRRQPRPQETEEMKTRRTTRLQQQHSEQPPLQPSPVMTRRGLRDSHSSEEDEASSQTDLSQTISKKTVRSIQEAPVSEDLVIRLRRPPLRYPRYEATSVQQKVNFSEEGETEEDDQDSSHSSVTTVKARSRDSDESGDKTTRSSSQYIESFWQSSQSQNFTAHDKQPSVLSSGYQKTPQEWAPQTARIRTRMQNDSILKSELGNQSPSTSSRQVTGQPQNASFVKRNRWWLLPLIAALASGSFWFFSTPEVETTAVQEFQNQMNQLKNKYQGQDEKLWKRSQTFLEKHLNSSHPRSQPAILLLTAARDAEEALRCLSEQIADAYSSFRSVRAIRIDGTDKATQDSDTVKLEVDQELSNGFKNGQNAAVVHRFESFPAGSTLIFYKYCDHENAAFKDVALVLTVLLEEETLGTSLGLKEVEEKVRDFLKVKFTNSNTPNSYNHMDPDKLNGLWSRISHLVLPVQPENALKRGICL
Fibroblast growth factor 10 (Homo sapiens), sequence (O15520 whole entry, looked up): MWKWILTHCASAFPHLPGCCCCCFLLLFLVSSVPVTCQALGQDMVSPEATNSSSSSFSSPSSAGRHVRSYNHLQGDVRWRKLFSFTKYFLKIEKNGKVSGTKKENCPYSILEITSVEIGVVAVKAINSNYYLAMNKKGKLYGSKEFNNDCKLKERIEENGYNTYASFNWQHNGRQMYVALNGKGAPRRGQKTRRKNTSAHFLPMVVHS
Left-right determination factor 2 (Homo sapiens), sequence (O00292 whole entry, looked up): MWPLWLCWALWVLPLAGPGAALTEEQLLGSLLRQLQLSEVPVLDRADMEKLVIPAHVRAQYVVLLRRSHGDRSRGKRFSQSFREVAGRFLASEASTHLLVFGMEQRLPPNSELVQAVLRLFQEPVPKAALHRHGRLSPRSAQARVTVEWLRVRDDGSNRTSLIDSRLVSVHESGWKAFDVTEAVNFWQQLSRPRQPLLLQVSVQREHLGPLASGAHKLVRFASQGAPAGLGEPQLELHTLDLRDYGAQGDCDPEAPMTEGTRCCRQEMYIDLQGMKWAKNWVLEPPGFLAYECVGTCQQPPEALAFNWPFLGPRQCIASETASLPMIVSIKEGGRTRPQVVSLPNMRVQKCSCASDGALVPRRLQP
Follistatin-related protein 3 (Homo sapiens), sequence (O95633 whole entry, looked up): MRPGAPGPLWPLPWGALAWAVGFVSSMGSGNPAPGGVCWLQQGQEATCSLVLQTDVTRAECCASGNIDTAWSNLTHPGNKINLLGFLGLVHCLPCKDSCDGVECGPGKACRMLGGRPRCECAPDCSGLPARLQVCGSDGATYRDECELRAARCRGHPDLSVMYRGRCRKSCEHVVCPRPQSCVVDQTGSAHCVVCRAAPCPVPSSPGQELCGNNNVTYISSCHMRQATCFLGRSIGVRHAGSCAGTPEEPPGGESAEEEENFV

Compound	composite z-score [1]	composite z-score [2]	composite z-score [3]	z-score [4]	composite z-score [5]	composite z-score [6]	composite z-score [7]	composite z-score [8]	composite z-score [9]	composite z-score [10]	composite z-score [11]	z-score [12]	composite z-score [13]	composite z-score [14]	composite z-score [15]	composite z-score [16]	composite z-score [17]	composite z-score [18]	composite z-score [19]	composite z-score [20]
CN(C)C(=O)[C@@]1(CCS(=O)(=O)c2ccccc2)N=C(c2ccc(OCCCO)cc2)O[C@H]1c1ccccc1N=[N+]=[N-]	1.44	0.466	0.817	-0.445 (inactive)	1.36	1.29	0.193	1.03	-0.0735	0.786	1.43	-0.235	0.258	-0.038	-0.0024	0.0445	0.199	-0.484	1.56	0.901
O=C1O[C@H](c2ccccc2)[C@H](c2ccccc2)N2[C@H]1[C@@H](C(=O)NC[C@H](O)c1ccccc1)[C@]1(C(=O)Nc3ccc(C#CCCO)cc31)[C@H]2c1ccccc1OCCO	1.51	-0.232	0.558	0.0927 (inactive)	0.458	-0.495	-0.297	0.577	-0.515	0.205	1.4	-1.47	-0.66	0.548	-0.0628	-0.147	0.149	-0.0503	1.35	2.1
CN1C(=O)C2C(C1=O)C1C=C(c3ccc(CO)cc3)C2C(c2cccs2)N1C (stereo not given)	0.609	0.0014	0.381	-0.516 (inactive)	-0.0606	0.378	-0.2	-0.164	-0.0556	0.779	0.104	0.706	-0.112	1.47	0.312	-0.1	-0.0553	-0.12	2.17	1.86
Cc1ccc(F)cc1S(=O)(=O)N[C@@H]1CCN(Cc2ccc3[nH]ccc3c2)C1	0.114	-0.177	-0.124	0.309 (inactive)	0.482	0.139	0.651	1.08	0.574	0.689	0.935	-4.03	0.292	-0.46	-0.754	-0.12	-0.0709	-0.295	0.144	0.431
C=C(COC)/C(=C/C[C@H](OC(=O)c1ccncc1)c1cccc(OCCO)c1)c1cnc2ccccc2c1	0.691	0.199	0.293	0.0664 (inactive)	1.05	1.3	0.855	1.45	0.938	1.2	-0.378	-1.56	0.791	0.697	-0.64	-0.0944	0.235	-0.145	0.756	3.02
CCOC(=O)C[C@H]1[C@H](OC(=O)Cc2ccc3c(c2)OCO3)[C@@H](NC(=O)c2ccccc2)c2cc(OCCCO)ccc2N1C(=O)Cc1ccc(OC)cc1	-0.1	-0.386	-0.167	-2.62 (inactive)	0.236	0.227	0.237	0.339	0.0486	-0.296	0.334	-1.53	-0.113	1.04	0.188	-0.0545	-0.0626	-0.196	0.435	0.774
COCCCNC(=O)[C@@]1(Sc2ccc(C)cc2)CC(=O)N(C2CCCCC2)[C@@H]1c1ccc(CO)cc1I	1.06	0.79	0.629	-0.924 (inactive)	1.01	1.28	0.549	1.38	0.216	-0.148	1.01	-2.63	0.816	0.99	0.565	-0.0853	-0.0362	-0.631	1.34	1.99
COCCOC(=O)N1C(=O)[C@@]2(c3cc(C#CC4=CCCCC4)ccc31)[C@H](C(=O)N1CCN(c3ncccn3)CC1)[C@H]1C(=O)O[C@H](c3ccccc3)[C@H](c3ccccc3)N1[C@@H]2c1ccccc1OCCO	0.419	-0.082	-0.296	-0.544 (inactive)	1.3	1.28	0.396	1.19	0.402	0.451	1.38	-1.9	0.419	0.936	0.473	-0.0778	-0.19	-0.0845	0.961	0.903
COC(=O)[C@@]1(Cc2ccc(F)cc2)[C@H]2c3cc(C(=O)N(C)C)n(CCN4CCOCC4)c3C[C@H]2CN1C(=O)c1ccccc1	0.756	1.72	0.868	-0.575 (inactive)	1.03	1.12	0.045	-0.265	-0.431	0.84	0.357	0.349	0.134	0.639	-0.125	0.974	0.275	0.932	0.868	0.0194
CC(C)C(=C=CC[C@@H](O)c1ccc(OCCO)cc1)CCO	0.959	-0.233	0.0776	-0.35 (inactive)	0.688	-0.579	-0.395	0.196	-0.117	0.516	0.0426	-0.283	-0.141	0.236	-0.421	-0.18	-0.237	-0.178	-0.117	0.441
